# Experimental data reported in the supplement of paper PMC8728848.
# Only a selection was taken, and the strongest signals are over-represented in it overall.
# B1: DC-ASGPR Long (Homo sapiens) (protein)
# chain: MTRTYENFQYLENKVKVQGFKNGPLPLQSLLQRLRSGPCHLLLSLGLGLLLLVIICVVGFQNSKFQRDLVTLRTDFSNFTSNTVAEIQALTSQGSSLEETIASLKAEVEGFKQERQAGVSELQEHTTQKAHLGHCPHCPSVCVPVHSEMLLRVQQLVQDLKKLTCQVATLNNNASTEGTCCPVNWVEHQDSCYWFSHSGMSWAEAEKYCQLKNAHLVVINSREEQNFVQKYLGSAYTWMGLSDPEGAWKWVDGTDYATGFQNWKPGQPDDWQGHGLGGGEDCAHFHPDGGWNDDVCQRPYHWVCEAGLGQTSQESH
# Experiments:
# Test in all cases: glycan array binding signal (z-score within array); higher = stronger binding
# Conditions in all cases: glycan notation: IUPAC condensed, linker removed
# [1] = target: Fuc(a1-2)Gal(b1-3)GlcNAc(b1-2)Man(a1-3)[Fuc(a1-2)Gal(b1-3)GlcNAc(b1-2)Man(a1-6)]Man(b1-4)GlcNAc(b1-4)GlcNAc
# Outline: (§1)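 Glycan array data came from 3228 arrays in the Consortium for Functional Glycomics database, and only arrays with an available protein sequence were kept. Glycan names were put into IUPAC-condensed notation, and columns mapping to the same glycan were averaged. The binding signal is a within-array Z-score, averaged across arrays of one protein sequence run at different concentrations or buffers and across linkers. A negative Z-score can be read as non-binding.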
# [2] = target: Fuc(a1-2)Gal(b1-3)GlcNAc(b1-2)Man(a1-3)[Fuc(a1-2)Gal(b1-3)GlcNAc(b1-2)Man(a1-6)]Man(b1-4)GlcNAc(b1-4)[Fuc(a1-6)]GlcNAc
# Outline: as §1
# Fuc(a1-2)Gal(b1-4)GlcNAc = target: Fuc(a1-2)Gal(b1-4)GlcNAc
# Outline: as §1
# [3] = target: Fuc(a1-2)Gal3S(b1-4)GlcNAc
# Outline: as §1
# [4] = target: Fuc(a1-2)[GalNAc(a1-3)]Gal(b1-4)GlcNAc(b1-3)Gal(b1-4)GlcNAc
# Outline: as §1
# [5] = target: Fuc(a1-2)[GalNAc(a1-3)]Gal(b1-4)GlcNAc(b1-6)GalNAc
# Outline: as §1
# [6] = target: Fuc(a1-2)[GalNAc(a1-4)]Gal(b1-4)GlcNAc
# Outline: as §1
# [7] = target: Fuc(a1-2)[GalNAc(b1-3)]Gal
# Outline: as §1
# [8] = target: Gal(a1-3)Gal(b1-3)GlcNAc(b1-6)GalNAc
# Outline: as §1
# [9] = target: Gal(a1-3)Gal(b1-4)GlcNAc(b1-6)GalNAc
# Outline: as §1
# [10] = target: Gal(a1-4)Gal(b1-3)GlcNAc(b1-2)Man(a1-3)[Gal(a1-4)Gal(b1-3)GlcNAc(b1-2)Man(a1-6)]Man(b1-4)GlcNAc(b1-4)GlcNAc
# Outline: as §1
# [11] = target: Gal(a1-4)Gal(b1-4)GlcNAc(b1-3)Gal(b1-4)Glc
# Outline: as §1
# Gal(b1-3)GlcNAc(b1-2)Man = target: Gal(b1-3)GlcNAc(b1-2)Man
# Outline: as §1
# [12] = target: Gal(b1-3)GlcNAc(b1-2)Man(a1-3)[GlcNAc(b1-4)][Gal(b1-3)GlcNAc(b1-2)Man(a1-6)]Man(b1-4)GlcNAc(b1-4)GlcNAc
# Outline: as §1
# [13] = target: Gal(b1-3)GlcNAc(b1-6)GalNAc
# Outline: as §1
# Gal3S(b1-4)Glc = target: Gal3S(b1-4)Glc
# Outline: as §1
# [14] = target: GalNAc(b1-3)Gal(a1-4)Gal(b1-4)GlcNAc
# Outline: as §1
# [15] = target: GalNAc(b1-3)Gal(a1-6)Gal(b1-4)Glc
# Outline: as §1
# [16] = target: GlcNAc(b1-2)Man(a1-3)[GlcNAc(b1-4)][GlcNAc(b1-2)Man(a1-6)]Man(b1-4)GlcNAc(b1-4)GlcNAc
# Outline: as §1
# [17] = target: GlcNAc(b1-2)[GlcNAc(b1-6)]Man(a1-6)[GlcNAc(b1-2)Man(a1-3)]Man(b1-4)GlcNAc(b1-4)GlcNAc
# Outline: as §1
# [18] = target: GlcNAc(b1-3)Gal(b1-4)GlcNAc
# Outline: as §1
# [19] = target: GlcNAc(b1-3)Gal(b1-4)GlcNAc(b1-3)Gal(b1-4)GlcNAc(b1-3)Gal(b1-4)GlcNAc(b1-2)Man(a1-3)[GlcNAc(b1-3)Gal(b1-4)GlcNAc(b1-3)Gal(b1-4)GlcNAc(b1-3)Gal(b1-4)GlcNAc(b1-2)Man(a1-6)]Man(b1-4)GlcNAc(b1-4)[Fuc(a1-6)]GlcNAc
# Outline: as §1
# [20] = target: GlcNAc(b1-3)Gal(b1-4)GlcNAc(b1-3)Gal(b1-4)GlcNAc(b1-3)Gal(b1-4)GlcNAc(b1-3)Gal(b1-4)GlcNAc(b1-2)Man(a1-3)[GlcNAc(b1-3)Gal(b1-4)GlcNAc(b1-3)Gal(b1-4)GlcNAc(b1-3)Gal(b1-4)GlcNAc(b1-3)Gal(b1-4)GlcNAc(b1-2)Man(a1-6)]Man(b1-4)GlcNAc(b1-4)GlcNAc
# Outline: as §1
# [21] = target: GlcNAc(b1-3)Gal(b1-4)GlcNAc(b1-3)Gal(b1-4)GlcNAc(b1-3)Gal(b1-4)GlcNAc(b1-3)Gal(b1-4)GlcNAc(b1-2)Man(a1-3)[GlcNAc(b1-3)Gal(b1-4)GlcNAc(b1-3)Gal(b1-4)GlcNAc(b1-3)Gal(b1-4)GlcNAc(b1-3)Gal(b1-4)GlcNAc(b1-2)Man(a1-6)]Man(b1-4)GlcNAc(b1-4)[Fuc(a1-6)]GlcNAc
# Outline: as §1
# GlcNAc(b1-6)GalNAc = target: GlcNAc(b1-6)GalNAc
# Outline: as §1
# Kdn(a2-3)Gal(b1-3)GlcNAc = target: Kdn(a2-3)Gal(b1-3)GlcNAc
# Outline: as §1
# [22] = target: Man(a1-2)Man(a1-3)[Man(a1-2)Man(a1-6)]Man(a1-6)[Man(a1-2)Man(a1-2)Man(a1-3)]Man(b1-4)GlcNAc(b1-4)GlcNAc
# Outline: as §1
# Neu5Ac(a2-3)Gal = target: Neu5Ac(a2-3)Gal
# Outline: as §1
# [23] = target: Neu5Ac(a2-3)Gal(b1-3)GlcNAc(b1-6)GalNAc
# Outline: as §1
# [24] = target: Neu5Ac(a2-3)Gal(b1-3)[Fuc(a1-4)]GlcNAc(b1-3)Gal(b1-3)[Fuc(a1-4)]GlcNAc
# Outline: as §1
# [25] = target: Neu5Ac(a2-3)Gal(b1-3)[Neu5Ac(a2-6)]GlcNAc(b1-3)[Fuc(a1-3)[Gal(b1-4)]GlcNAc(b1-6)]Gal(b1-4)Glc
# Outline: as §1
# Neu5Ac(a2-3)Gal(b1-4)Glc = target: Neu5Ac(a2-3)Gal(b1-4)Glc
# Outline: as §1
# [26] = target: Neu5Ac(a2-3)Gal(b1-4)[Fuc(a1-3)]GlcNAc(b1-3)GalNAc
# Outline: as §1
# [27] = target: Neu5Ac(a2-6)Gal(b1-4)GlcNAc(b1-2)Man(a1-3)[Neu5Ac(a2-6)Gal(b1-4)GlcNAc(b1-2)Man(a1-6)]Man(b1-4)GlcNAc(b1-4)GlcNAc
# Outline: as §1
# [28] = target: Neu5Ac(a2-6)Gal(b1-4)GlcNAc(b1-2)Man(a1-3)[Neu5Ac(a2-6)Gal(b1-4)GlcNAc(b1-2)Man(a1-6)]Man(b1-4)GlcNAc(b1-4)[Fuc(a1-6)]GlcNAc
# Outline: as §1
# [29] = target: Neu5Ac(a2-6)Gal(b1-4)GlcNAc(b1-2)Man(a1-6)[Man(a1-3)]Man(b1-4)GlcNAc(b1-4)GlcNAc
# Outline: as §1
# [30] = target: Neu5Ac(a2-6)Gal(b1-4)GlcNAc(b1-6)GalNAc
# Outline: as §1
# [31] = target: Neu5Ac(a2-8)Neu5Ac(a2-3)Gal(b1-3)GalNAc(b1-4)[Neu5Ac(a2-8)Neu5Ac(a2-3)]Gal(b1-4)Glc
# Outline: as §1
# [32] = target: Neu5Ac(a2-8)Neu5Ac(a2-8)Neu5Ac
# Outline: as §1
binder,measurement,setting,value
B1,glycan array binding signal (z-score),[1],-1.26
same,glycan array binding signal (z-score),[2],-0.382
same,glycan array binding signal (z-score),Fuc(a1-2)Gal(b1-4)GlcNAc,-0.356
same,glycan array binding signal (z-score),[3],0.826
same,glycan array binding signal (z-score),[4],-0.618
same,glycan array binding signal (z-score),[5],5.11
same,glycan array binding signal (z-score),[6],3.67
same,glycan array binding signal (z-score),[7],5.95
same,glycan array binding signal (z-score),[8],3.07
same,glycan array binding signal (z-score),[9],3.58
same,glycan array binding signal (z-score),[10],-0.383
same,glycan array binding signal (z-score),[11],-0.788
same,glycan array binding signal (z-score),Gal(b1-3)GlcNAc(b1-2)Man,-0.186
same,glycan array binding signal (z-score),[12],-0.269
same,glycan array binding signal (z-score),[13],5.68
same,glycan array binding signal (z-score),Gal3S(b1-4)Glc,-0.075
same,glycan array binding signal (z-score),[14],3.37
same,glycan array binding signal (z-score),[15],3.13
same,glycan array binding signal (z-score),[16],-0.323
same,glycan array binding signal (z-score),[17],5.41
same,glycan array binding signal (z-score),[18],-0.433
same,glycan array binding signal (z-score),[19],0.194
same,glycan array binding signal (z-score),[20],0.068
same,glycan array binding signal (z-score),[21],1.61
same,glycan array binding signal (z-score),GlcNAc(b1-6)GalNAc,3.43
same,glycan array binding signal (z-score),Kdn(a2-3)Gal(b1-3)GlcNAc,-0.092
same,glycan array binding signal (z-score),[22],-0.746
same,glycan array binding signal (z-score),Neu5Ac(a2-3)Gal,-0.419
same,glycan array binding signal (z-score),[23],4.59
same,glycan array binding signal (z-score),[24],-0.273
same,glycan array binding signal (z-score),[25],-0.251
same,glycan array binding signal (z-score),Neu5Ac(a2-3)Gal(b1-4)Glc,-0.302
same,glycan array binding signal (z-score),[26],0.105
same,glycan array binding signal (z-score),[27],-0.115
same,glycan array binding signal (z-score),[28],-0.343
same,glycan array binding signal (z-score),[29],-0.516
same,glycan array binding signal (z-score),[30],-0.224
same,glycan array binding signal (z-score),[31],-0.349
same,glycan array binding signal (z-score),[32],-0.221
